Test results taken from PubChem BioAssay AID1852 (Sanford-Burnham Center for Chemical Genomics, 2009).
The whole screen tested about 2,500 compounds, of which about 1,100 (44%) were called active.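 Rule for the calls: active = inhibition above 50% at 4 µM in the single-point screen; inactive = inhibition of 50% or less.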 So high a share suggests a set chosen from earlier hits. The list shows a part of the results.

experiment: TNF-a-driven NF-kB reporter inhibitors, primary screen, selectivity assay for NOD1/NOD2 signaling inhibitor project, cell-based, HEK293T NF-kB-Luc, luminescence (AID 1852); details: TNF-a induced, 14 h, at 4 µM, active compounds read high

inhibition, active:
CC1CCN(Cc2c(C(=O)N/N=C/c3cc(Br)ccc3O)nnn2-c2nonc2N)CC1 95.1%
COCC1CCN(C(=O)c2cc(COc3cccc4cnccc34)on2)CC1 52.7%
C/C(=N\NC(=O)COc1ccccc1-c1ccccc1)c1ccccn1 106%
COc1ccc(C)cc1NC(=O)c1ccccc1NS(=O)(=O)c1ccc(Cl)s1 87.9%
C=C1C(=O)[C@@]23[C@H](O)C[C@@H]4C(C)(C)CC[C@H](O)[C@@]4(C)[C@@H]2CC[C@@H]1[C@H]3O 68.9%
Cc1csc(NC(=S)Nc2cccc(Cl)c2)n1 100%
COC(=O)c1ccccc1NC1=C/C(=N\S(=O)(=O)c2ccc(C(=O)O)cc2)c2ccccc2C1=O 106%
O=C(O)CCn1cc(/C=C\C(=O)c2ccc(Cl)cc2)c(-c2cccc(Br)c2)n1 77.2%
COc1cc(C(=O)NCCOc2cc(C)ccc2C(C)C)cc(OC)c1OC 52.4%
O=C(N/N=C/c1ccccn1)c1sc2ccccc2c1Cl 85.8%

inhibition, inactive:
Cc1ccccc1CN1CCc2c(OCC(=O)N3CCCc4ccccc43)cccc2C1=O 48.2%
COc1ccccc1CNS(=O)(=O)c1ccc2c(c1)N(C(C)=O)CC(C)S2 (stereo unspecified) 35.3%
O=S(=O)(NCC1CCCO1)c1ccc(-c2ccc(S(=O)(=O)NCC3CCCO3)cc2)cc1 (stereo unspecified) 34.8%
CCOC(=O)c1ccc(NC(=O)c2ccc(C)c(S(=O)(=O)N3CCOCC3)c2)cc1 47.7%
CCCS(=O)(=O)c1cnc(C2COc3ccccc3O2)nc1N (stereo unspecified) 48.4%
COC(=O)c1scc(C#N)c1N/N=C(\C#N)S(=O)(=O)c1ccc(Cl)cc1 -8.6%
COCCCNC(=O)c1sc2ncnc(N3CCc4ccccc4C3)c2c1C 44.9%
O=C1/C(=C/c2cccc([N+](=O)[O-])c2)CCc2ccccc21 -28.5%
O=[N+]([O-])c1cc(-c2nc3nc4ccccc4nc3n2CCc2ccccc2)cc([N+](=O)[O-])c1 -12.4%
CCn1nc(NS(=O)(=O)c2ccc([N+](=O)[O-])cc2)c2cc3cccc(C)c3nc21 19.3%
Cc1ccc(C(=O)NC(=C(Cl)Cl)S(=O)(=O)c2ccc(C)cc2)cc1 4.6%
